According to ChEMBL document CHEMBL3988442, “University of Dundee, Small-Polar-MMV Screening Library” (2021):

What follows are molecules tested against T1, Aspartate--tRNA(Asp/Asn) ligase (Mycobacterium tuberculosis (strain ATCC 25618 / H37Rv)) (UniProt P9WFW3) (assay: Assay for Asp RNA synthetase-1 from Mycobacterium tuberculosis). Details: 30 µM.
T1 sequence (whole entry): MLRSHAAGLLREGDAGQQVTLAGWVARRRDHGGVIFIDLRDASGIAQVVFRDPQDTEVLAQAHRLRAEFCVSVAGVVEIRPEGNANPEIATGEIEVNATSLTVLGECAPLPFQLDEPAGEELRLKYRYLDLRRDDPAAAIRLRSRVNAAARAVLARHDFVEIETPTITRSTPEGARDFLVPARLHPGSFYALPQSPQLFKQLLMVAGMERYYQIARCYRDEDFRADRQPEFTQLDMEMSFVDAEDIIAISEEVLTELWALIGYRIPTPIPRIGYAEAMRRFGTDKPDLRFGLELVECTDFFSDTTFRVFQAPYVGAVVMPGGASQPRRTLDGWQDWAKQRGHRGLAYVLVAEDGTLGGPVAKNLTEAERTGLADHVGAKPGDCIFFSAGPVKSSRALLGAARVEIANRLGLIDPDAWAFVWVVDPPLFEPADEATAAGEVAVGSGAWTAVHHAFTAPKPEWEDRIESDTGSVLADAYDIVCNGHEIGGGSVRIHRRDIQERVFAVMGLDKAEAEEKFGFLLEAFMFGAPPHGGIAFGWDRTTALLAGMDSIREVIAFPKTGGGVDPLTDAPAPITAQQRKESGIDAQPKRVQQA
Assay type: functional
Design: scale not given: in the data most compounds retested in dose-response had high values
`CN1C(=O)C[C@@H]2[C@@H]1CCN2C(=O)c1ccc[nH]1` was tested, and the Percent Effect was -4.63%. `CN(C)C(=O)NC1COC2(CCN(C(=O)Nc3ccccc3)CC2)C1` (stereo not given) showed a Percent Effect of 7.1%. With `Cc1nnc(N2C[C@H](C(=O)NCC3CC3)[C@@H]3CCO[C@@H]3C2)s1` the Percent Effect was -0.219%. `Cc1nn(C(C)C)c(C)c1NC(=O)c1ccncc1` was tested, and the Percent Effect was -0.479%. In the case of `Cc1cc(C)n(-c2ccc(CNCc3ccc(OC(C)C)cc3)cn2)n1`, the Percent Effect was -4.39%. `CN(C)c1ncccc1CNC(=O)N1CCCC1c1ccsc1` (stereo not given) gave a Percent Effect of 2.25%. With `CCc1nnc2n1CCN(Cc1csc(-c3ccc(C)o3)n1)C2` the Percent Effect was 0.544%. For `COc1cccc2c1OCC(C(=O)N1CCN(S(C)(=O)=O)CC1)C2` (stereo not given), the Percent Effect was -3.14%. In the case of `O=C(c1cnco1)N1C[C@@H]2CC[C@H](Oc3cccc(F)c3)[C@@H]2C1`, the Percent Effect was -3.5%. `COCCC(=O)N1CCC2(COCc3cnc(-c4ccccc4)nc32)C1` (stereo not given) gave a Percent Effect of -4.87%. `Cc1cc(C(=O)N2CCCC2Cn2nc(C)cc2C)on1` (stereo not given) gave a Percent Effect of 0.681%. `Cc1nn(C)cc1CCC(=O)N1CCCC(n2cncn2)C1` (stereo not given) was tested, and the Percent Effect was -2.1%. Work on `O=c1cc(Cn2cncn2)nc2n1CCCN(CC1CC1)C2` yielded a Percent Effect of -4.96%. Molecule `CNC(=O)C1(CCCc2cccnc2)CCCCN1` (stereo not given) has a Percent Effect of 0.849%. For `Cn1c(Cn2ccnc2)nnc1C1CCN(C(=O)C2(C)CC2)CC1`, the Percent Effect was -0.661%. With `CN(C)C(=O)CN1C[C@@H]2CC[C@H](C1)N(C(=O)CCn1cncn1)C2` the Percent Effect was 1.04%. With `CC(C)n1ccc(-c2cc(C(=O)N3CCCC3)c3ccccn23)n1` the Percent Effect was 2.64%. Work on `CC(=O)N1CCN(C(=O)CN2CCc3c(ncn3C3CC3)C2)CC1` yielded a Percent Effect of 1.82%. Molecule `COC(=O)c1ccc(C2CC(=O)Oc3cc(C)[nH]c(=O)c32)cc1` (stereo not given) has a Percent Effect of -5.75%. Molecule `Cc1cc(C)n(CC2CCCN2C(=O)CCCNc2ncccn2)n1` (stereo not given) has a Percent Effect of -2.92%. In the case of `Cc1noc(C)c1CN1CCN(Cc2ccncc2)c2ncccc2C1`, the Percent Effect was -2.02%. `CCc1cc(C)c(C(=O)N2CCCC2CC(=O)c2cnn(C)c2)o1` (stereo not given) showed a Percent Effect of -2.02%. For `CC(C)c1nc(CCNC(=O)NCc2ccnc(N(C)C)c2)cs1`, the Percent Effect was -0.713%. `COc1ccc(C(O)CNc2c(C#N)c(=O)n(C)c(=O)n2C)cc1` (stereo not given) showed a Percent Effect of -3.91%. Work on `CCn1ccnc1CN1CCN(Cc2ccccn2)CC1C` (stereo not given) yielded a Percent Effect of -1.39%. For `COCCc1noc(CN2CCc3nn(C(C)C)c(=O)cc3C2)n1`, the Percent Effect was -0.0281%. Work on `CCn1ccnc1CN1CCN(CC(O)c2ccccc2)CC1` (stereo not given) yielded a Percent Effect of -5.63%. With `COc1ccccc1C(=O)N1CCCC1Cn1cc(C)cn1` (stereo not given) the Percent Effect was 3.31%. Work on `Cc1n[nH]c(C)c1C1CCCN1C(=O)NCCSC(C)(C)C` (stereo not given) yielded a Percent Effect of 3.45%. Molecule `CNc1cc2c(nn1)CCN(C(=O)c1ccc(-n3nccc3C)cc1)C2` has a Percent Effect of -2.02%. `O=C1C(NCc2nnc3n2CCCC3)CCN1CC(F)(F)F` (stereo not given) was tested, and the Percent Effect was -0.389%. In the case of `COc1cccc(S(=O)(=O)NC2CNC(=O)C2)c1` (stereo not given), the Percent Effect was -3.48%. With `Cc1ccc2c(n1)N(C)CCN(C(=O)C1CC1)C2` the Percent Effect was 9.78%. `Cn1cc(-c2nc(CNCCn3cccn3)cs2)cn1` was tested, and the Percent Effect was -0.0111%. `CCC(=O)N1CCC2(CC1)c1nc[nH]c1CCN2S(C)(=O)=O` showed a Percent Effect of -2.17%. `Cc1cnn(C2CCCN(C(=O)c3cc(C)sc3C)C2)c1` (stereo not given) showed a Percent Effect of -4.82%. Molecule `O=C(c1ccnnc1)N1CCN2C[C@H](Oc3cccc(F)c3)C[C@H]2C1` has a Percent Effect of -0.611%. For `O=C1CC(NCc2ccncc2)CN1Cc1cccc(F)c1` (stereo not given), the Percent Effect was 2.73%. `Fc1cnc(N2CCOCC3(CCCN(c4nncs4)C3)C2)nc1` (stereo not given) showed a Percent Effect of -3.89%. `COc1c(CNC2CCCc3ccccc32)c(C)nn1C` (stereo not given) showed a Percent Effect of -1%.
